Screens: PubChem BioAssay, National Center for Advancing Translational Sciences (NCATS)
The list is not random: actives were taken first. Their share in the collection is about 12%.
PLK1 PBD inh = qHTS for Inhibitors of PLK1-PDB (polo-like kinase 1 - polo-box domain): Primary Screen. actives 2.8% (n = 360,000). Potency, µM, most hits filed as inhibitors. AID 720504, 2013. Plk1 PBD binding of FITC phosphopeptide, fluorescence polarization; note: series mostly up to about 57 µM; nearly all actives have a fitted effect of over 65% in size
HP1b binding inh = HTS for Inhibitors of HP1-beta Chromodomain Interactions with Methylated Histone Tails. Chromobox protein homolog 1 (Homo sapiens), P83916. AlphaScreen HP1-beta / biotin-H3K9me3 peptide binding. Potency, µM (titrated, usually from 114 µM), most hits filed as inhibitors. actives 0.56% (n = 390,000). AID 540317, 2011; note: nearly all actives have a fitted effect of over 70% in size
Target sequence (P83916 whole entry, looked up): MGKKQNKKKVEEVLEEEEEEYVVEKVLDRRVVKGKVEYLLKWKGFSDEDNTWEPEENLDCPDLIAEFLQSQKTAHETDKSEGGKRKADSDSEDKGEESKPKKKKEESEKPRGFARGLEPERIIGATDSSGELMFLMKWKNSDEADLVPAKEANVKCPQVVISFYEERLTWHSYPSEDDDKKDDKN
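Compound inhibition of the preformed complex between 50 nM HP1-beta and 50 nM biotinylated H3K9me3 peptide was read by AlphaScreen. Buffer was PBS pH 7.4 with 0.01% Tween-20. Incubations ran 30 min at room temperature, with 10 ug/mL donor/acceptor beads.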
Sfp PPTase inh = qHTS Assay for Inhibitors of Bacillus subtilis Sfp phosphopantetheinyl transferase (PPTase). Biochemical Sfp PPTase activity, qHTS. 4'-phosphopantetheinyl transferase ffp (Bacillus subtilis), Q9F4F7. Potency, µM, hits mostly inhibitors. actives 3.5% (n = 310,000);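 note: the enzyme is Sfp with the accession as filed and its product quenches rhodamine fluorescence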
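Step 1, compound plus 15 nM Sfp-PPTase, 15 min, room temperature. Step 2, add rhodamine-CoA (5 uM) and BHQ-2-YbbR (12.5 uM). Step 3, read 525/598 nm fluorescence at 0 and 30 min.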
BAZ2B block = qHTS Assay for Inhibitors of BAZ2B. Potency, µM (highest dose often 114 µM), hits mostly inhibitors. Bromodomain adjacent to zinc finger domain protein 2B (Homo sapiens), Q9UIF8. actives 4.4% (n = 360,000). AlphaScreen BAZ2B-H3K14Ac peptide displacement; note: nearly all actives have a fitted effect of over 60% in size
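Protein-peptide AlphaScreen: BAZ2B 50 nM, b-H3K14Ac 50 nM, 1x PBS pH 7.4 + 0.01% Tween-20. Preincubation 30 min RT; cpd 30 min RT (top 110 uM); beads 20 min RT, light-protected.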
G9a inh = qHTS Assay for Inhibitors of Histone Lysine Methyltransferase G9a; Potency, µM (highest dose often 102 µM), hits mostly inhibitors; actives 8.8% (n = 350,000); G9a H3K9 monomethylation, AlphaScreen, 2 h; AID 504332, 2011; note: nearly all actives have a fitted effect of over 75% in size
Target sequence (Q96KQ7 913-1193 limits assumed): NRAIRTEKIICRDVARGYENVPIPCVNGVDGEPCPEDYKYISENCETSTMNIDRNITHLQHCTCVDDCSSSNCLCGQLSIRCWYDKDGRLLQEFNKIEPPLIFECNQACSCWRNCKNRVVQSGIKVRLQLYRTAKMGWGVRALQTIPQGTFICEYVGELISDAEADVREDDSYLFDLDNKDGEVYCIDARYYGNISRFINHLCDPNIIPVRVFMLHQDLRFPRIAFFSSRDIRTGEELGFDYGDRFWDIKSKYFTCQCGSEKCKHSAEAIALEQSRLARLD
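Compounds were preincubated with 20 nM G9a for 15 min, after which biotinylated H3K9 peptide (500 nM) and SAM (20 uM) started a 2 h room-temperature reaction. Monomethylated product was quantified by antibody-based AlphaScreen chemiluminescence.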
JMJD2A Tudor = qHTS Assay for Inhibitors of JMJD2A-Tudor Domain; AlphaScreen JMJD2A-Tudor / H3K4me3 peptide binding; Potency, µM (titrated, usually from 114 µM), hits mostly inhibitors; actives 4.4% (n = 390,000); note: nearly all actives have a fitted effect of over 50% in size
Large screens that a line does not name were inactive; ! = not confirmed by another sample. Calls come from the whole dose curve; as a rule, active = well fitted curve in the direction sought with a large enough effect; inconclusive = small, poorly fitted or top-dose-only effect, or another doubt; inactive = no such curve, though single readings can be large; an effect the other way counts as inactive or inconclusive.

Cc1cccc(NC(=O)CSc2nnc([C@H](C)NC(=O)OC(C)(C)C)o2)c1C	PLK1 PBD inh 27µM, JMJD2A Tudor inconclusive
Cc1cccc(CNC(=O)c2cnc3c(-c4cccc(C)c4)c(C)nn3c2C)c1	none (no result: PLK1 PBD inh, Sfp PPTase inh)
CC(C)(C)C(=O)/C(=C\c1ccc([N+](=O)[O-])cc1)n1cncn1	Sfp PPTase inh 14µM, G9a inh inconclusive (no result: PLK1 PBD inh, HP1b binding inh, JMJD2A Tudor)
COc1ccc(-c2nc3cc(C(C)C)ccc3o2)cc1NC(=O)COc1ccc(C)cc1C	none (no result: PLK1 PBD inh, Sfp PPTase inh)
CC(Oc1ccccc1)C(=O)Nc1nnc(S(=O)(=O)N2CCCCCC2)s1 (stereo not given)	BAZ2B block 1.8µM!, G9a inh 2.8µM!, JMJD2A Tudor 8.9µM!
COc1ccc2c(c1)-c1c(sn(-c3ccc(OC)c(OC)c3)c1=S)C(C)(C)N2	BAZ2B block 10µM, G9a inh 10µM, JMJD2A Tudor 35µM
COc1ccc(NS(=O)(=O)c2cc(NC(=O)CCNC(C)=O)ccc2N2CCCCC2)cc1	none (no result: Sfp PPTase inh)
COc1ccc(S(=O)(=O)c2cc(NS(=O)(=O)c3ccc(Cl)cc3)c(C)c(C)c2O)cc1	none (no result: PLK1 PBD inh, Sfp PPTase inh)
COc1cccc(CNC(=O)C2CCN(c3nnc(-n4c(C)ccc4C)s3)CC2)c1	none (no result: PLK1 PBD inh, Sfp PPTase inh)
COCCn1nnnc1C(c1cccc(C(F)(F)F)c1)N1CCOCC1 (stereo not given)	G9a inh inconclusive
COc1ccc(Br)cc1/C=N/Nc1cccc(C(=O)O)c1	PLK1 PBD inh inconclusive, G9a inh 10µM
Cc1ccc(NC(=O)c2cc3c(=O)n(Cc4cccnc4)ccc3nc2C)cc1F	none (no result: PLK1 PBD inh, Sfp PPTase inh)
O=C(N/N=C(\c1ccccc1)c1cccnc1)c1cccc(F)c1	BAZ2B block 56µM, JMJD2A Tudor 45µM
O=c1cc(-c2ccccc2)[nH]c2[nH]n(-c3ccccc3)c(=O)c12	BAZ2B block inconclusive, G9a inh 45µM
COc1ccc(NC(=O)CCCS(=O)(=O)c2nc(-c3ccc(OC)c(OC)c3)cc(C(F)(F)F)n2)cc1OC	G9a inh 16µM (no result: PLK1 PBD inh, Sfp PPTase inh)
O=C(COc1ccc(Br)cc1)NCCCNC(=O)c1ccncc1	none (no result: G9a inh)
CC(C)c1ccc(C2c3[nH]c4ccccc4c3C[C@H]3C(=O)N(c4ccccc4C(=O)N4CCC[C@@H]4C(=O)O)C(=O)N23)cc1 (stereo not given in full)	PLK1 PBD inh 42µM
O=C(O)CCCCCN1C(=O)C(O)=C(C(=O)/C=C/c2ccccc2)C1c1ccccc1[N+](=O)[O-] (stereo not given)	PLK1 PBD inh 33.6µM, Sfp PPTase inh inconclusive, JMJD2A Tudor inconclusive
Cc1[nH][nH]c(=O)c1C(c1ccc(N(C)C)c(Br)c1)c1c(C)[nH][nH]c1=O	JMJD2A Tudor inconclusive (no result: G9a inh)
Cc1cccc2nc(CSc3nnnn3-c3ccccc3)cn12	none
CCCCCSc1nc2c(c(=O)[nH]c(=O)n2C)n1C	none
O=S(=O)(NCc1cccnc1)c1ccc2ccccc2c1	none
Cn1c(=O)c2c(SCC(=O)N3CCc4ccccc43)nc(-c3ccccc3Cl)nc2n(C)c1=O	G9a inh inconclusive (no result: PLK1 PBD inh, Sfp PPTase inh)
Cc1[nH]c2ccc(C(=O)N3CCCC3)cc2c1C	none
Cc1ccc2c(c1)C(=O)N1c3cc(C)c(C)cc3NC(=O)C1C(=O)N2 (stereo not given)	none (no result: HP1b binding inh, Sfp PPTase inh, BAZ2B block, G9a inh, JMJD2A Tudor)
COc1cc(CNCc2cccnc2)ccc1OCc1ccccc1	none
Cc1noc(C)c1-c1ccc2ncnc(NCc3cccn3C)c2c1	none (no result: PLK1 PBD inh, HP1b binding inh, BAZ2B block, G9a inh)
O=C(CSc1ncnc2ccccc12)c1ccco1	PLK1 PBD inh inconclusive, HP1b binding inh inconclusive, Sfp PPTase inh 20µM, G9a inh 13µM, JMJD2A Tudor inconclusive
COC(=O)C1=C(C)N(Cc2ccccc2)C(=NCCCCO)N[C@H]1c1ccccc1	BAZ2B block inconclusive, G9a inh 79µM!, JMJD2A Tudor inconclusive
CN(C)S(=O)(=O)c1cccc(C(=O)NCCOC(=O)c2cc(F)c(F)cc2Cl)c1	none
CC1CCC/C(=C\Nc2ccc3c(c2)OCO3)C1=O (stereo not given)	Sfp PPTase inh inconclusive, BAZ2B block inconclusive, G9a inh 8.9µM, JMJD2A Tudor 100µM
O=S(=O)(c1ccc(NC(=S)NN=C2CCCCC2)cc1)N1CCOCC1	G9a inh 6.3µM, JMJD2A Tudor 28µM
COC(=O)c1ccccc1NC(=O)CSc1nc(N)cc(=O)[nH]1	HP1b binding inh inconclusive, BAZ2B block 56.2µM, G9a inh 50.1µM, JMJD2A Tudor inconclusive
COc1ccccc1NC(=O)CC(=O)c1ccccc1	PLK1 PBD inh 29.9µM, JMJD2A Tudor inconclusive
COC(=O)C1=C(C(=O)OC)C(c2cc(Cl)ccc2O)c2sc(=O)[nH]c2S1 (stereo not given)	PLK1 PBD inh 9.5µM, Sfp PPTase inh 79µM, BAZ2B block inconclusive, G9a inh 7.9µM, JMJD2A Tudor inconclusive
CC(=O)N(C(C)=O)c1nc2nc(C)cc(C)n2n1	PLK1 PBD inh inconclusive, BAZ2B block 56µM, G9a inh inconclusive, JMJD2A Tudor inconclusive
CN(C)c1ccc2cc(S(=O)(=O)O)cc(O)c2c1	PLK1 PBD inh inconclusive, HP1b binding inh inconclusive, JMJD2A Tudor 50.1µM (no result: Sfp PPTase inh, BAZ2B block, G9a inh)
CC(C)(C)NC(=O)C(c1ccncc1)N(C(=O)Cn1nnc(-c2ccc(F)cc2)n1)c1ccc(F)cc1 (stereo not given)	none
CC(=O)c1cccc(NC(=S)NC(=O)c2cccc(C)c2)c1	G9a inh 25.1µM, JMJD2A Tudor inconclusive
COc1nccnc1NS(=O)(=O)c1ccc(N)cc1	none
O=C1/C(=C/c2ccco2)SC(=S)N1CC1CCCO1 (stereo not given)	HP1b binding inh 35µM, Sfp PPTase inh 18µM, BAZ2B block 35µM, G9a inh inconclusive, JMJD2A Tudor 25µM
COc1ccc(S(=O)(=O)N2CCC(Oc3ccc(-n4cnnn4)cc3)CC2)cc1OC	none (no result: PLK1 PBD inh, Sfp PPTase inh)
Cc1ccc(CNC(=O)c2cn(C)c(=O)c3c2c2ccccc2n3C)o1	Sfp PPTase inh 22µM
CCc1nnc(NC2=NCCC2)s1	Sfp PPTase inh 56µM, BAZ2B block inconclusive, G9a inh inconclusive, JMJD2A Tudor 71µM
COCCNC(=O)[C@H](C)/C=C(\c1cccnc1)C(NC(=O)OCc1ccccc1)c1ccc(C(=O)OC)cc1 (stereo not given in full)	none (no result: PLK1 PBD inh, HP1b binding inh, BAZ2B block, G9a inh, JMJD2A Tudor)
NNc1nnc2c3cc(F)ccc3n(Cc3ccccc3)c2n1	BAZ2B block inconclusive (no result: G9a inh)
Cc1cccc(N(CC(=O)NC(C)c2ccccc2)S(=O)(=O)c2ccccc2)c1C (stereo not given)	none (no result: PLK1 PBD inh, Sfp PPTase inh)
CCOC(=O)c1sc(N2N=C(C)C(N=Nc3cccc(C)c3)C2=O)nc1C (stereo not given)	G9a inh 50µM
C/C(=N\Nc1ccc(Cl)c(C(=O)O)c1)c1cc2ccccc2o1	BAZ2B block inconclusive, G9a inh 28µM
O=C(Nc1ccc(S(=O)(=O)NC2=NCCCCC2)cc1)c1ccc(Cl)cc1Cl	G9a inh inconclusive (no result: Sfp PPTase inh)
C[C@@H](C(=O)N[C@@H](Cc1c[nH]c2ccccc12)C(=O)O)n1nnc2ccccc2c1=O	PLK1 PBD inh 30µM, JMJD2A Tudor inconclusive
CCc1ccc(CNC(=O)C2CCCN(c3nnc(C)c4c(C)n(-c5ccccc5)nc34)C2)cc1 (stereo not given)	Sfp PPTase inh 56µM, BAZ2B block 79µM, G9a inh inconclusive, JMJD2A Tudor inconclusive
Cc1cccc(C(=O)Nc2ccc(OCc3cc(=O)n4ccsc4n3)cc2)c1	none (no result: PLK1 PBD inh, Sfp PPTase inh)
CN(C)c1ccc(-c2nnn(CC(=O)Nc3ccccc3N3CCOCC3)n2)cc1	BAZ2B block inconclusive, G9a inh 50.1µM, JMJD2A Tudor inconclusive
COC(=O)N1C(=O)[C@@](CC(C)C)(c2ccccc2)N1C(=O)OC	G9a inh 50µM (no result: PLK1 PBD inh, HP1b binding inh, JMJD2A Tudor)
